Measured values taken from article PMC5540273 (PLoS ONE, 2017).

Experiments:
Conditions in all cases: concentration: 1 μM, replicates: in singlicate; n = 1
MEK5 = system: T1, MEK5
T1 construct: gene MAP2K5

MEK6 = system: T2, MEK6
T2 construct: gene MAP2K6

MELK = system: MELK
MERTK = system: MERTK
MET = system: MET
MINK = system: T3, MINK
T3 construct: gene MINK1

MKK7 = system: MKK7
MKNK1 = system: MKNK1
MKNK2 = system: MKNK2
MLCK = system: T4, MLCK
T4 construct: gene MYLK3

MLK1 = system: T5, MLK1
T5 construct: gene MAP3K9

MLK2 = system: MLK2
MLK3 = system: MLK3
MRCKA = system: MRCKA
MRCKB = system: T6, MRCKB
T6 construct: gene CDC42BPB

MST1R = system: MST1R
MST1 = system: T7, MST1
T7 construct: gene STK4

MST2 = system: T8, MST2
T8 construct: gene STK3

MST3 = system: T9, MST3
T9 construct: gene STK24

MST4 = system: MST4
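Further: KINOMEscan kinase panel screen.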

Cl.Cl.NCC(C(=O)Nc1cc(Br)c(-c2ccnc3[nH]ccc23)s1)c1ccccc1 (centres unmarked) [GSK1269851]
%Inh (MEK5): 20% | %Inh (MEK6): 0% | %Inh (MELK): 45% | %Inh (MERTK): 19% | %Inh (MET): 0% | %Inh (MINK): 8% | %Inh (MKK7): 0% | %Inh (MKNK1): 13% | %Inh (MKNK2): 99.1% | %Inh (MLCK): 98.7% | %Inh (MLK1): 0% | %Inh (MLK2): 18% | %Inh (MLK3): 11% | %Inh (MRCKA): 0% | %Inh (MRCKB): 25% | %Inh (MST1R): 47% | %Inh (MST1): 0% | %Inh (MST2): 7% | %Inh (MST3): 0% | %Inh (MST4): 11%

CC(C)(C)c1ccc2nccc(Nc3cccc(O)c3)c2c1 [GW856795]
%Inh (MEK5): 52% | %Inh (MEK6): 0% | %Inh (MELK): 1% | %Inh (MERTK): 0% | %Inh (MET): 0% | %Inh (MINK): 0% | %Inh (MKK7): 31% | %Inh (MKNK1): 47% | %Inh (MKNK2): 23% | %Inh (MLCK): 0% | %Inh (MLK1): 0% | %Inh (MLK2): 3% | %Inh (MLK3): 0% | %Inh (MRCKA): 0% | %Inh (MRCKB): 0% | %Inh (MST1R): 32% | %Inh (MST1): 0% | %Inh (MST2): 18% | %Inh (MST3): 0% | %Inh (MST4): 0%

c1ccc(-c2cnc3nccnn23)cc1 [AH20685]
%Inh (MEK5): 0% | %Inh (MEK6): 0% | %Inh (MELK): 0% | %Inh (MERTK): 0% | %Inh (MET): 0% | %Inh (MINK): 0% | %Inh (MKK7): 0% | %Inh (MKNK1): 2% | %Inh (MKNK2): 11% | %Inh (MLCK): 9% | %Inh (MLK1): 0% | %Inh (MLK2): 0% | %Inh (MLK3): 0% | %Inh (MRCKA): 0% | %Inh (MRCKB): 0% | %Inh (MST1R): 38% | %Inh (MST1): 5% | %Inh (MST2): 0% | %Inh (MST3): 0% | %Inh (MST4): 0%

CCn1c(-c2nonc2N)nc2c(C#CC(C)(C)O)nc(OC[C@H](N)c3ccccc3)cc21 [GSK943949]
%Inh (MEK5): 0% | %Inh (MEK6): 0% | %Inh (MELK): 63% | %Inh (MERTK): 21% | %Inh (MET): 0% | %Inh (MINK): 5% | %Inh (MKK7): 0% | %Inh (MKNK1): 5% | %Inh (MKNK2): 0% | %Inh (MLCK): 34% | %Inh (MLK1): 0% | %Inh (MLK2): 23% | %Inh (MLK3): 5% | %Inh (MRCKA): 0% | %Inh (MRCKB): 5% | %Inh (MST1R): 1% | %Inh (MST1): 0% | %Inh (MST2): 58% | %Inh (MST3): 9% | %Inh (MST4): 7%

Nc1ncnc2c1nc(-c1ccccc1)n2-c1ccccc1 [SKF-97293]
%Inh (MEK5): 32% | %Inh (MEK6): 27% | %Inh (MELK): 0% | %Inh (MERTK): 0% | %Inh (MET): 10% | %Inh (MINK): 16% | %Inh (MKK7): 38% | %Inh (MKNK1): 0% | %Inh (MKNK2): 18% | %Inh (MLCK): 23% | %Inh (MLK1): 16% | %Inh (MLK2): 2% | %Inh (MLK3): 0% | %Inh (MRCKA): 0% | %Inh (MRCKB): 0% | %Inh (MST1R): 18% | %Inh (MST1): 21% | %Inh (MST2): 20% | %Inh (MST3): 0% | %Inh (MST4): 24%

Clc1ccc(-c2nn3ncccc3c2-c2ccnc(Nc3ccc4c(c3)OCCO4)n2)cc1 [GW829116]
%Inh (MEK5): 33% | %Inh (MEK6): 20% | %Inh (MELK): 0% | %Inh (MERTK): 0% | %Inh (MET): 0% | %Inh (MINK): 23% | %Inh (MKK7): 0% | %Inh (MKNK1): 0% | %Inh (MKNK2): 0% | %Inh (MLCK): 0% | %Inh (MLK1): 0% | %Inh (MLK2): 16% | %Inh (MLK3): 0% | %Inh (MRCKA): 34% | %Inh (MRCKB): 0% | %Inh (MST1R): 0% | %Inh (MST1): 0% | %Inh (MST2): 9% | %Inh (MST3): 0% | %Inh (MST4): 0%

Cc1ccc(F)c(C(=O)Nc2cccc(-c3nn4ccccc4c3-c3ccnc(Nc4cccc(F)c4)n3)c2)c1F [GSK361061]
%Inh (MEK5): 95% | %Inh (MEK6): 18% | %Inh (MELK): 12% | %Inh (MERTK): 75% | %Inh (MET): 58% | %Inh (MINK): 17% | %Inh (MKK7): 10% | %Inh (MKNK1): 21% | %Inh (MKNK2): 0% | %Inh (MLCK): 5% | %Inh (MLK1): 14% | %Inh (MLK2): 42% | %Inh (MLK3): 31% | %Inh (MRCKA): 22% | %Inh (MRCKB): 24% | %Inh (MST1R): 34% | %Inh (MST1): 34% | %Inh (MST2): 0% | %Inh (MST3): 2% | %Inh (MST4): 15%

Cc1ccc(C)c(NC(=O)NC2CCN(c3ccnc(Nc4ccc(F)cc4)n3)C2)c1 (centres unmarked) [GSK1379720]
%Inh (MEK5): 50% | %Inh (MEK6): 0% | %Inh (MELK): 0% | %Inh (MERTK): 21% | %Inh (MET): 0% | %Inh (MINK): 0% | %Inh (MKK7): 0% | %Inh (MKNK1): 0% | %Inh (MKNK2): 0% | %Inh (MLCK): 22% | %Inh (MLK1): 0% | %Inh (MLK2): 0% | %Inh (MLK3): 0% | %Inh (MRCKA): 11% | %Inh (MRCKB): 6% | %Inh (MST1R): 38% | %Inh (MST1): 0% | %Inh (MST2): 0% | %Inh (MST3): 0% | %Inh (MST4): 0%

Nc1ncc(-c2ccc3nccc(-c4ccncc4)c3c2)cc1S(=O)(=O)N1CCOCC1 [GSK1627798]
%Inh (MEK5): 15% | %Inh (MEK6): 0% | %Inh (MELK): 0% | %Inh (MERTK): 12% | %Inh (MET): 0% | %Inh (MINK): 10% | %Inh (MKK7): 5% | %Inh (MKNK1): 0% | %Inh (MKNK2): 3% | %Inh (MLCK): 0% | %Inh (MLK1): 6% | %Inh (MLK2): 0% | %Inh (MLK3): 0% | %Inh (MRCKA): 0% | %Inh (MRCKB): 0% | %Inh (MST1R): 11% | %Inh (MST1): 7% | %Inh (MST2): 0% | %Inh (MST3): 4% | %Inh (MST4): 0%

Oc1cc(Nc2ccnc3cc(I)ccc23)ccc1F [GW552771]
%Inh (MEK5): 96.5% | %Inh (MEK6): 0% | %Inh (MELK): 0% | %Inh (MERTK): 34% | %Inh (MET): 0% | %Inh (MINK): 55% | %Inh (MKK7): 0% | %Inh (MKNK1): 0% | %Inh (MKNK2): 14% | %Inh (MLCK): 0% | %Inh (MLK1): 0% | %Inh (MLK2): 13% | %Inh (MLK3): 0% | %Inh (MRCKA): 0% | %Inh (MRCKB): 0% | %Inh (MST1R): 28% | %Inh (MST1): 9% | %Inh (MST2): 0% | %Inh (MST3): 2% | %Inh (MST4): 0%
